Screening results (PubChem BioAssay)
Tau fibril FP = blocks human tau fibril formation measured by polarization; P10636; K18 P301L tau heparin fibrillization, Alexa594 FP, 6 h; Potency, µM (highest dose often 57.7 µM), for inactives: top-dose activity, negative = inhibition, most hits filed as inhibitors; hit rate 0.39% among 280,000; AID 1468; further: nearly all actives have a fitted effect of over 55% in size
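Human tau K18 […] P301L fragment, 15 uM unlabeled plus 0.24 uM Alexa 594-labeled tau (final), with compound and 20 uM heparin in 100 mM sodium acetate pH 7; 6 hr at 37 C, then Alexa 594 FP read.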
Luc counter = counter-screen: inhibitors of Kinase-Glo firefly luciferase | hit rate 0.28% among 200,000 | Q27757 | Kinase-Glo luciferase, ATP luminescence, 8 min | AID 1379 | Potency, µM (highest dose often 38.3 µM), inactives show at the top dose activity change, negative = inhibition, usual class: inhibitors; further: nearly all actives have a fitted effect of over 60% in size
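Light output from Kinase-Glo luciferase with luciferin and 10 uM ATP in 50 mM imidazole pH 7.2, KCl, MgCl2, Tween 20, BSA; compound pin-delivered, 8-min ambient incubation, then luminescence read.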
Tau ThT inhib = inhibitors of human tau fibril formation, thioflavin T binding; P10636; recombinant tau K18 P301L, heparin-induced fibrillization, ThT fluorescence; Potency, µM (series often up to 57.4 µM), inactives show at the highest dose activity, negative = inhibition, actives largely listed as inhibitors; hit rate 2.1% among 270,000; AID 1460; further: nearly all actives have a fitted effect of over 55% in size
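Heparin-induced (20 uM) aggregation of recombinant human K18 P301L tau, 15 uM unlabeled with 0.24 uM labeled, pH 7 acetate buffer, 6 hr at 37 C with compound. Fibrils quantified by 30 uM ThT fluorescence after 1 hr ambient incubation.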
Tau fluor cs = counter-screen for tau fibril formation inhibitors; tau K18 P301L (four-repeat tau fragment) Alexa594 fluorescence, heparin fibrillization; Potency, µM (titrated, usually from 57.7 µM), without a hit: top-dose activity change, negative = decrease; hit rate 0.93% among 280,000; further: nearly all actives have a fitted effect of over 55% in size
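Human K18 P301L tau (15 uM unlabeled plus 0.24 uM Alexa 594-labeled, final) in 100 mM sodium acetate pH 7 was mixed with compound and 20 uM heparin and incubated 6 hr at 37 C.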
NPSR antagonist = antagonists of human neuropeptide S receptor cAMP signaling. AID 1461. Q6W5P4. hit rate 1% among 220,000. CHO-NPSR cells, cAMP TR-FRET, antagonist mode. Potency, µM (titrated, usually from 38.3 µM), without a hit: top-dose activity change, negative = inhibition, actives largely listed as inhibitors; further: nearly all actives have a fitted effect of over 50% in size
Target sequence (Q6W5P4 whole entry, looked up): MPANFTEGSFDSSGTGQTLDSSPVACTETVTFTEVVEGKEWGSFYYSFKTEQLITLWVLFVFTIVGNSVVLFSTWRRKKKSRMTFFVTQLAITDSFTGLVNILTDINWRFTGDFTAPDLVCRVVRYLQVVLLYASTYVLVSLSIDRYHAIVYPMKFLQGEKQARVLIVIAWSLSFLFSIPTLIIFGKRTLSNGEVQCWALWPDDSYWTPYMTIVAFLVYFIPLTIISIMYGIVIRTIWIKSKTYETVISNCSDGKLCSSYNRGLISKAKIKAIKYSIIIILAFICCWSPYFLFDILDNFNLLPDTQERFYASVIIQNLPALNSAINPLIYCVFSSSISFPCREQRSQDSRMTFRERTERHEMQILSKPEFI
* = called active by the depositor; ? = inconclusive; . = no result shown; [ ] = another dose, or the depositor's remark. Shown are actives, neighbours in structure and some others; about 3.3% of the full set was active somewhere. The call rests on the fitted dose curve; in most records, active means well fitted curve in the direction sought with a large enough effect; inconclusive means small, poorly fitted or top-dose-only effect, or another doubt; inactive means no such curve, though single readings can be large; an effect the other way counts as inactive or inconclusive. On the % scale 0 is the no-effect control and ±100 the full control effect; potency means the concentration at half of the fitted maximal effect.

SMILES	Tau fibril FP	Luc counter	Tau ThT inhib	Tau fluor cs	NPSR antagonist
Cc1cccc(N=Cc2c(O)n(-c3ccccc3C)c(=O)[nH]c2=O)c1	-12%	-5%	-21%	-17%	-21%[46.1 µM]
O=C(O)/C=C\c1ccc[c]([Sb])c1	.	-5%[7.66 µM]	.	.	.
C[C@@H](N)[C@@H](O)c1ccc(O)c(O)c1	?	.	4µM*	?	.
CC(=O)O[C@@H]1C[C@@]2(C)C(c3ccoc3)C[C@H]3O[C@]32[C@]2(C)C(=O)C(O)=C3C(C)(C)C(=O)C=C[C@]3(C)C12 (some centres not stated)	?	1%	25µM*	-8%	.
CCC(=O)c1cn(Cc2ccccc2)c2ccccc12	3%	-2%	-5%	-16%	36%
CC(C)c1nccn1Cc1ccc(Cl)cc1Cl	.	-5%[7.66 µM]	.	.	.
COc1ccc(Nc2cc(C)c3cc(NC(=O)c4ccccc4Cl)ccc3n2)cc1	?	.	4µM*	8.9µM*[quencher]	.
O=C(C[N+]12CCC(CC1)C(OC(=O)c1ccccc1)C2)c1ccc([N+](=O)[O-])cc1 (configuration not stated)	8%	.	-18%	-5%	-17%
O=[N+]([O-])c1ccc(N2CCCNCC2)c2ncccc12	1%	.	?	-4%	38%
COc1cc2c(cc1O)-c1c(O)c(OC)cc3c1[C@H](C2)N(C)CC3	?	-3%	28µM*	?	.
O=C(O)C(O)(c1ccc(-c2ccccc2)cc1)c1ccc(-c2ccccc2)cc1	.	-4%[7.66 µM]	.	.	.
O=c1c(O)c(-c2ccc(O)c(O)c2)oc2cc(O)cc(O)c12	?	0%	13µM*	10µM*[quencher]	?
CC(C)[C@]1(O)[C@@H](OC(=O)c2ccc[nH]2)[C@]2(O)[C@@]3(C)C[C@@]4(O)O[C@@]5([C@H](O)[C@@H](C)CC[C@]35O)[C@]2(O)[C@]41C	.	-1%[7.66 µM]	.	.	.
CC(C)CCCC(C)C1CCC2C3=CC[C@@H]4CC(O)CC[C@@]4(C)C3CC[C@]21C (some centres not stated)	-4%	-3%	?	-5%	.
O=C(Nc1ccc2nc(-c3cccs3)c(-c3cccs3)nc2c1)NC1CC1	22µM*	-4%	?	?	-26%[46.1 µM]
Cc1ccccc1-n1c(O)c(/C=C/C=Nc2ccccc2)c(=O)[nH]c1=O	-7%	1%	?	-4%	-1%
O=C1NC(=O)C(=Cc2cc3c(cc2[N+](=O)[O-])OCO3)C(=O)N1	28µM*	-3%	13µM*	-18%	11%
COc1ccc2c(c1)NP(=S)(Oc1ccccc1)N2 (configuration not stated)	?	.	8.9µM*	?	0%
O=c1[nH]c(=S)[nH]c(O)c1N=Nc1ccc(OC(F)F)cc1	6%	-17%	4µM*	-4%	-32%
CC1=NN(c2ccccc2)C(=O)C1/C=C1/C(=O)NC(=O)N(c2cc(C)cc(C)c2)C1=O (configuration not stated)	-12%	-9%	11µM*	-26%	3%[46.1 µM]
N#CS.N=C=S.N=C=S.[Cu].[NH2-].[NH2-].[NH2-].[NH2-].c1ccc2ncccc2c1	.	-2%[7.66 µM]	.	.	.
O[C@H](CN1CC1)[C@@H](O)CN1CC1	.	-5%[7.66 µM]	.	.	.
Cn1c(O)c(/C=C/C=Nc2ccccc2)c(=O)n(C)c1=S	?	.	?	6.3µM*[fluorescent]	-6%[46.1 µM]
COc1ccc(N=Nc2c(O)[nH]c(=S)[nH]c2=O)cc1	-4%	?	2.8µM*	-10%	-34%
